# Target: T1, ELK3 (Homo sapiens, UniProt P41970 1-407)
# T1 sequence: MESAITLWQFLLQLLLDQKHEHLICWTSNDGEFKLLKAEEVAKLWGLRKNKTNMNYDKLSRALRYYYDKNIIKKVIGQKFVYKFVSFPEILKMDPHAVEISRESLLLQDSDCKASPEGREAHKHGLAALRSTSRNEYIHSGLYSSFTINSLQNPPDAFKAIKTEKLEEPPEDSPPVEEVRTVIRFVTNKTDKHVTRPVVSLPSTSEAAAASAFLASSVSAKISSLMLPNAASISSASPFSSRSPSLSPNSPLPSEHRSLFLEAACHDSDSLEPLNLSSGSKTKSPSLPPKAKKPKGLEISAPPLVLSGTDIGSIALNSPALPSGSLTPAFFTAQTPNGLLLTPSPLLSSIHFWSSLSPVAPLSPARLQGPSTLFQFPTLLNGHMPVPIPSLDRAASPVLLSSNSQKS
# Assay: DAPPL (digital affinity profiling via proximity ligation, sequencing); 10 mM Tris-HCl pH 7.5, 50 mM NaCl, 1 mM DTT, 4% glycerol, room temperature, 30 min; GST-TFs on glutathione beads, 16-mer random dsDNA library, 0.1% formaldehyde crosslink after washing; high values mean tight binding
# Conditions: protein: recombinant; tags: N-terminal GST; dsDNA, one strand shown
# In short: (§1)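 In yeast, human transcription factors were expressed with a GST fusion, then pulled down on glutathione beads and given DNA barcodes. Pooled with a tag-only sample, they were exposed to 200 nmole of a 16-mer random double-stranded DNA library (Tris/NaCl/DTT/glycerol buffer, room temperature, 30 min), washed, crosslinked with 0.1% formaldehyde, proximity-ligated using BsaI/T4 ligase for 1 h at 37 °C, PCR-amplified and read on an Illumina NextSeq500. Each hexamer's frequency of reads for a factor, divided by the matching frequency for the tag-only sample, gives the binding signal.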
row,Sequence,binding signal
1,ATATAC,"1.27 fold enrichment (6-mer frequency, TF over GST control)"
2,CTTTCC,"2.1 fold enrichment (6-mer frequency, TF over GST control)"
3,ACGTCT,"1.18 fold enrichment (6-mer frequency, TF over GST control)"
4,TCTACT,"1.28 fold enrichment (6-mer frequency, TF over GST control)"
5,TTGGTT,"1.43 fold enrichment (6-mer frequency, TF over GST control)"
6,GTTCTG,"1.18 fold enrichment (6-mer frequency, TF over GST control)"
7,ATGGTT,"1.39 fold enrichment (6-mer frequency, TF over GST control)"
8,TCCTTG,"1.29 fold enrichment (6-mer frequency, TF over GST control)"
9,CGACTC,"1.43 fold enrichment (6-mer frequency, TF over GST control)"
10,AAGTCC,"1.27 fold enrichment (6-mer frequency, TF over GST control)"
11,ATTTAA,"1.28 fold enrichment (6-mer frequency, TF over GST control)"
12,CCTGAC,"1.56 fold enrichment (6-mer frequency, TF over GST control)"
13,CCCGAT,"1.06 fold enrichment (6-mer frequency, TF over GST control)"
14,TAGTAT,"1.15 fold enrichment (6-mer frequency, TF over GST control)"
15,AAACCT,"1.15 fold enrichment (6-mer frequency, TF over GST control)"
16,GTCTCG,"1.37 fold enrichment (6-mer frequency, TF over GST control)"
17,ACTTCA,"1.44 fold enrichment (6-mer frequency, TF over GST control)"
18,CTCAAT,"1.34 fold enrichment (6-mer frequency, TF over GST control)"
19,CCAATA,"1.28 fold enrichment (6-mer frequency, TF over GST control)"
20,GCCTTA,"1.15 fold enrichment (6-mer frequency, TF over GST control)"

row,Sequence,binding signal
1,GATTCA,"1.1 fold enrichment (6-mer frequency, TF over GST control)"
2,GCTCCA,"1.17 fold enrichment (6-mer frequency, TF over GST control)"
3,TCCTTT,"1.81 fold enrichment (6-mer frequency, TF over GST control)"
4,CATTCT,"1.28 fold enrichment (6-mer frequency, TF over GST control)"
5,TTCCTG,"2.28 fold enrichment (6-mer frequency, TF over GST control)"
6,CCTCCT,"1.48 fold enrichment (6-mer frequency, TF over GST control)"
7,TATGAT,"1.23 fold enrichment (6-mer frequency, TF over GST control)"
8,CGATCT,"1.3 fold enrichment (6-mer frequency, TF over GST control)"
9,AGCTAT,"1.24 fold enrichment (6-mer frequency, TF over GST control)"
10,TTATGC,"1.16 fold enrichment (6-mer frequency, TF over GST control)"
11,CTTGCC,"1.3 fold enrichment (6-mer frequency, TF over GST control)"
12,TATCAT,"1.17 fold enrichment (6-mer frequency, TF over GST control)"
13,ATTTCA,"1.23 fold enrichment (6-mer frequency, TF over GST control)"
14,TCTCGA,"1.31 fold enrichment (6-mer frequency, TF over GST control)"
15,TACGCT,"1.36 fold enrichment (6-mer frequency, TF over GST control)"
16,CTGCTG,"1.3 fold enrichment (6-mer frequency, TF over GST control)"
17,GCCTCG,"1.26 fold enrichment (6-mer frequency, TF over GST control)"
18,TATTGA,"1.01 fold enrichment (6-mer frequency, TF over GST control)"
19,TTGATA,"1.01 fold enrichment (6-mer frequency, TF over GST control)"
20,TGGATG,"1.49 fold enrichment (6-mer frequency, TF over GST control)"

# Target: T2, FEV (Homo sapiens, UniProt Q99581 1-238)
# T2 sequence: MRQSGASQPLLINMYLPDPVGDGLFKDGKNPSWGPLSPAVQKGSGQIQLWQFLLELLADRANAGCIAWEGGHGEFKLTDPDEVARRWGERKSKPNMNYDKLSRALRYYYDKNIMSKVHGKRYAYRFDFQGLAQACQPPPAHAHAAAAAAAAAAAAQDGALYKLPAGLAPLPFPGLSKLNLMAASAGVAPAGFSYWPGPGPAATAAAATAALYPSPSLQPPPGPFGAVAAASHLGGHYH
# Assay: as above
# Conditions: protein: recombinant; tags: N-terminal GST; dsDNA, one strand shown
# In short: as §1
row,Sequence,binding signal
1,ATATAC,"1.11 fold enrichment (6-mer frequency, TF over GST control)"
2,CTTTCC,"2.15 fold enrichment (6-mer frequency, TF over GST control)"
3,ACGTCT,"1.13 fold enrichment (6-mer frequency, TF over GST control)"
4,TCTACT,"1.39 fold enrichment (6-mer frequency, TF over GST control)"
5,TTGGTT,"1.31 fold enrichment (6-mer frequency, TF over GST control)"
6,GTTCTG,"1.03 fold enrichment (6-mer frequency, TF over GST control)"
7,ATGGTT,"1.34 fold enrichment (6-mer frequency, TF over GST control)"
8,TCCTTG,"1.21 fold enrichment (6-mer frequency, TF over GST control)"
9,CGACTC,"1.42 fold enrichment (6-mer frequency, TF over GST control)"
10,AAGTCC,"1.34 fold enrichment (6-mer frequency, TF over GST control)"
11,ATTTAA,"1.14 fold enrichment (6-mer frequency, TF over GST control)"
12,CCTGAC,"1.5 fold enrichment (6-mer frequency, TF over GST control)"
13,CCCGAT,"1.27 fold enrichment (6-mer frequency, TF over GST control)"
14,TAGTAT,"1.28 fold enrichment (6-mer frequency, TF over GST control)"
15,AAACCT,"1.08 fold enrichment (6-mer frequency, TF over GST control)"
16,GTCTCG,"1.3 fold enrichment (6-mer frequency, TF over GST control)"
17,ACTTCA,"1.38 fold enrichment (6-mer frequency, TF over GST control)"
18,CTCAAT,"1.23 fold enrichment (6-mer frequency, TF over GST control)"
19,CCAATA,"1.19 fold enrichment (6-mer frequency, TF over GST control)"
20,GCCTTA,"1.11 fold enrichment (6-mer frequency, TF over GST control)"

row,Sequence,binding signal
1,GATTCA,"1.08 fold enrichment (6-mer frequency, TF over GST control)"
2,GCTCCA,"1.22 fold enrichment (6-mer frequency, TF over GST control)"
3,TCCTTT,"1.69 fold enrichment (6-mer frequency, TF over GST control)"
4,CATTCT,"1.29 fold enrichment (6-mer frequency, TF over GST control)"
5,TTCCTG,"2.13 fold enrichment (6-mer frequency, TF over GST control)"
6,CCTCCT,"1.46 fold enrichment (6-mer frequency, TF over GST control)"
7,TATGAT,"1.16 fold enrichment (6-mer frequency, TF over GST control)"
8,CGATCT,"1.32 fold enrichment (6-mer frequency, TF over GST control)"
9,AGCTAT,"1.16 fold enrichment (6-mer frequency, TF over GST control)"
10,TTATGC,"1.24 fold enrichment (6-mer frequency, TF over GST control)"
11,CTTGCC,"1.29 fold enrichment (6-mer frequency, TF over GST control)"
12,TATCAT,"1.16 fold enrichment (6-mer frequency, TF over GST control)"
13,ATTTCA,"1.25 fold enrichment (6-mer frequency, TF over GST control)"
14,TCTCGA,"1.23 fold enrichment (6-mer frequency, TF over GST control)"
15,TACGCT,"1.32 fold enrichment (6-mer frequency, TF over GST control)"
16,CTGCTG,"1.25 fold enrichment (6-mer frequency, TF over GST control)"
17,GCCTCG,"1.25 fold enrichment (6-mer frequency, TF over GST control)"
18,TATTGA,"1.1 fold enrichment (6-mer frequency, TF over GST control)"
19,TTGATA,"1.13 fold enrichment (6-mer frequency, TF over GST control)"
20,TGGATG,"1.35 fold enrichment (6-mer frequency, TF over GST control)"

# Target: ETV5 (Homo sapiens, UniProt P41161 1-510)
# Sequence (P41161 whole entry): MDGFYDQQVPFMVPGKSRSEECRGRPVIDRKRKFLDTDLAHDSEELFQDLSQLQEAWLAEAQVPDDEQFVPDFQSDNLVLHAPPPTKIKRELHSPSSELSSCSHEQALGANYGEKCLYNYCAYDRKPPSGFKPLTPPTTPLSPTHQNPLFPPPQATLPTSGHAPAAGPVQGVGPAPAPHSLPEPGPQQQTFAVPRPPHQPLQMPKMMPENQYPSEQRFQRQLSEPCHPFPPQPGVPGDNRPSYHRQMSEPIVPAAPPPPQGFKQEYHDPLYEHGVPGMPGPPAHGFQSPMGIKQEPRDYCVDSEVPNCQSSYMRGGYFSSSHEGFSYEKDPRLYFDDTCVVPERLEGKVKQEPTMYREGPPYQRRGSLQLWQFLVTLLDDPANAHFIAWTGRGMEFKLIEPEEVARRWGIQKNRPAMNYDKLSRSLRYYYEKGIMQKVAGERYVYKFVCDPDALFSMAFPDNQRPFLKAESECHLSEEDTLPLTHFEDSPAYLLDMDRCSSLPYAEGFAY
# Assay: as above
# Conditions: protein: recombinant; tags: N-terminal GST; dsDNA, one strand shown
# In short: as §1
row,Sequence,binding signal
1,ATATAC,"1.16 fold enrichment (6-mer frequency, TF over GST control)"
2,CTTTCC,"2.04 fold enrichment (6-mer frequency, TF over GST control)"
3,ACGTCT,"1.12 fold enrichment (6-mer frequency, TF over GST control)"
4,TCTACT,"1.39 fold enrichment (6-mer frequency, TF over GST control)"
5,TTGGTT,"1.44 fold enrichment (6-mer frequency, TF over GST control)"
6,GTTCTG,"1.08 fold enrichment (6-mer frequency, TF over GST control)"
7,ATGGTT,"1.31 fold enrichment (6-mer frequency, TF over GST control)"
8,TCCTTG,"1.22 fold enrichment (6-mer frequency, TF over GST control)"
9,CGACTC,"1.44 fold enrichment (6-mer frequency, TF over GST control)"
10,AAGTCC,"1.28 fold enrichment (6-mer frequency, TF over GST control)"
11,ATTTAA,"1.24 fold enrichment (6-mer frequency, TF over GST control)"
12,CCTGAC,"1.71 fold enrichment (6-mer frequency, TF over GST control)"
13,CCCGAT,"1.2 fold enrichment (6-mer frequency, TF over GST control)"
14,TAGTAT,"1.33 fold enrichment (6-mer frequency, TF over GST control)"
15,AAACCT,"1.13 fold enrichment (6-mer frequency, TF over GST control)"
16,GTCTCG,"1.25 fold enrichment (6-mer frequency, TF over GST control)"
17,ACTTCA,"1.42 fold enrichment (6-mer frequency, TF over GST control)"
18,CTCAAT,"1.31 fold enrichment (6-mer frequency, TF over GST control)"
19,CCAATA,"1.29 fold enrichment (6-mer frequency, TF over GST control)"
20,GCCTTA,"1.13 fold enrichment (6-mer frequency, TF over GST control)"

row,Sequence,binding signal
1,GATTCA,"1.08 fold enrichment (6-mer frequency, TF over GST control)"
2,GCTCCA,"1.23 fold enrichment (6-mer frequency, TF over GST control)"
3,TCCTTT,"1.69 fold enrichment (6-mer frequency, TF over GST control)"
4,CATTCT,"1.28 fold enrichment (6-mer frequency, TF over GST control)"
5,TTCCTG,"2.57 fold enrichment (6-mer frequency, TF over GST control)"
6,CCTCCT,"1.59 fold enrichment (6-mer frequency, TF over GST control)"
7,TATGAT,"1.24 fold enrichment (6-mer frequency, TF over GST control)"
8,CGATCT,"1.36 fold enrichment (6-mer frequency, TF over GST control)"
9,AGCTAT,"1.16 fold enrichment (6-mer frequency, TF over GST control)"
10,TTATGC,"1.3 fold enrichment (6-mer frequency, TF over GST control)"
11,CTTGCC,"1.17 fold enrichment (6-mer frequency, TF over GST control)"
12,TATCAT,"1.07 fold enrichment (6-mer frequency, TF over GST control)"
13,ATTTCA,"1.27 fold enrichment (6-mer frequency, TF over GST control)"
14,TCTCGA,"1.4 fold enrichment (6-mer frequency, TF over GST control)"
15,TACGCT,"1.3 fold enrichment (6-mer frequency, TF over GST control)"
16,CTGCTG,"1.25 fold enrichment (6-mer frequency, TF over GST control)"
17,GCCTCG,"1.33 fold enrichment (6-mer frequency, TF over GST control)"
18,TATTGA,"1.1 fold enrichment (6-mer frequency, TF over GST control)"
19,TTGATA,"1.15 fold enrichment (6-mer frequency, TF over GST control)"
20,TGGATG,"1.42 fold enrichment (6-mer frequency, TF over GST control)"
